Molecules are shown by their SMILES. The campaign covered roughly 39,000 compounds. About 3,300 (8.5%) were called active. The entries come from a sample that favours actives as a whole.

For this experiment, the system named is HepG2. Kind of experiment: cytotoxicity call (relative viability < 0.9). The conditions noted are these: 10 µM.
As for `Cc1cn(CCN2CCN(c3ccccc3-c3cc(C#N)cc(C(=O)NCCCN4CCCC4)c3)CC2)c2ccccc12`, the cytotoxicity call is “active”.
The result for `Cc1noc(C)c1S(=O)(=O)Nc1ccc2c(c1)C(=O)N([C@@H](C)CO)C[C@@H](C)[C@@H](CN(C)S(=O)(=O)c1ccc(F)cc1)O2` reads “inactive”.
The result for `C[C@H](CO)N1C[C@H](C)[C@H](CN(C)S(=O)(=O)c2ccccc2)Oc2ccc(NC(=O)c3ccncc3)cc2C1=O` reads “inactive”.
On to `Nc1ncn([C@@H]2O[C@H](CO)[C@@H](O)[C@H]2O)c(=O)n1`, for which the cytotoxicity call was “active”.
On to `C[C@@H]1CCCCO[C@H](CN(C)Cc2ccccc2)[C@H](C)CN([C@H](C)CO)C(=O)c2cc(NC(=O)Nc3cccc4ccccc34)ccc2O1`, for which the cytotoxicity call was “active”.
With `COc1ccccc1C#Cc1ccc2c(c1)O[C@H](CN(C)Cc1cccnc1)[C@H](C)CN([C@H](C)CO)S2(=O)=O`, the cytotoxicity call was “inactive”.
The entry for `C=CCOC(=O)[C@H]1[C@@H]2C(=O)O[C@@H](c3ccccc3)[C@@H](c3ccccc3)N2[C@@H](c2ccc(OCCOC(=O)[C@H]3C[C@H]4C(=O)NCC(=O)N4[C@H]3c3cccc(OCCO)c3)cc2)[C@]12C(=O)Nc1ccc(I)cc12` is “inactive”.
The entry for `C[C@H](CO)N1C[C@H](C)[C@H](CN(C)C(=O)Cc2ccccc2)OCCCC[C@H](C)Oc2ccc(NS(=O)(=O)c3cccs3)cc2C1=O` is “inactive”; for `C[C@H](CO)N1C[C@H](C)[C@H](CN(C)S(C)(=O)=O)Oc2cc(-c3ccc(F)cc3)ccc2S1(=O)=O` it is “inactive”.
For `Cc1ccc(S(=O)(=O)N(C)C[C@H]2Oc3ccc(NS(C)(=O)=O)cc3C(=O)N([C@@H](C)CO)C[C@H]2C)cc1`, the cytotoxicity call is “inactive”.
The result for `Cc1ccc(S(=O)(=O)Nc2ccc3c(c2)C(=O)N([C@@H](C)CO)C[C@H](C)[C@@H](CN(C)S(=O)(=O)c2ccc(F)cc2)OCCCC[C@H](C)O3)cc1` reads “inactive”; that for `C[C@H](CO)N1C[C@H](C)[C@H](CN(C)Cc2ccc(C(F)(F)F)cc2)Oc2c(NC(=O)Nc3ccc(F)cc3)cccc2C1=O`, “inactive”.
`COCC(=O)NCc1n[nH]c(=O)c2ccccc12`: the cytotoxicity call was “inactive”.
Turning to `O=C(/C=C/c1ccccc1)c1ccc(O[C@@H]2O[C@H](CO)[C@@H](O)[C@H](O)[C@H]2O)cc1O`, the cytotoxicity call was “inactive”.
For the compound `COc1ccc(/C=C/CN(C/C=C/c2ccc(OC)cc2)CCCNS(=O)(=O)c2cccc3cnccc23)cc1`, the cytotoxicity call was “inactive”.
For the compound `CON=C(C(=O)N[C@@H]1C(=O)N2C(C(=O)O)=C(CSc3nc(=O)c(O)nn3C)CS[C@H]12)c1csc(N)n1`, the cytotoxicity call was “inactive”.
The result for `CN1CCN(C(=O)C[C@H]2CC[C@H]3[C@H](COc4ccc(NC(=O)C5CCOCC5)cc4C(=O)N3C)O2)CC1` reads “inactive”.
The result for `COc1cc(NC(=O)Cn2cnc3c2c(=O)n(C)c(=O)n3C)cc(OC)c1OC` reads “inactive”.
The result for `COc1ccc(NC(=O)Nc2ccc3c(c2)C(=O)N([C@H](C)CO)C[C@H](C)[C@H](CN(C)C(=O)CCC(F)(F)F)OCCCC[C@H](C)O3)cc1` reads “inactive”; that for `C[C@H](CO)N1C[C@H](C)[C@@H](CN(C)Cc2ccc3c(c2)OCO3)OCCCC[C@H](C)Oc2ccc(NC(=O)c3ccccc3)cc2C1=O`, “inactive”.
`COc1ccc(S(=O)(=O)N(C)C[C@H]2Oc3c(NC(=O)NC(C)C)cccc3C(=O)N([C@H](C)CO)C[C@@H]2C)cc1`: the cytotoxicity call was “inactive”.
The entry for `C[C@H]1CN([C@@H](C)CO)C(=O)c2cccc(NS(=O)(=O)c3ccc(F)cc3)c2O[C@@H]1CN(C)Cc1ccncc1` is “inactive”; for `OCc1cc(O)c2c(O)c3c(O)cccc3c(O[C@@H]3O[C@H](CO)[C@@H](O)[C@H](O)[C@H]3O)c2c1` it is “active”; for `COc1ccc(C[C@H]2c3cc(OC)c(OC)cc3CC[N@+]2(C)CCC(=O)OCCCCCOC(=O)CC[N@+]2(C)CCc3cc(OC)c(OC)cc3[C@@H]2Cc2ccc(OC)c(OC)c2)cc1OC` it is “inactive”.
The entry for `COc1cccc(S(=O)(=O)N[C@H]2C=C[C@@H](CC(=O)NC3CCC3)O[C@H]2CO)c1` is “inactive”; for `Cc1ccc(S(=O)(=O)N(C)C[C@H]2OCCCC[C@H](C)Oc3ccc(NC(=O)Nc4c(C)noc4C)cc3C(=O)N([C@@H](C)CO)C[C@@H]2C)cc1` it is “inactive”; for `COC(=O)Nc1nc2cc(C(=O)c3ccccc3)ccc2[nH]1` it is “active”.
The entry for `Cc1ccc(S(=O)(=O)N(C)C[C@H]2OCCCC[C@@H](C)Oc3ccc(NC(=O)Nc4c(C)noc4C)cc3C(=O)N([C@H](C)CO)C[C@H]2C)cc1` is “inactive”; for `C[C@H](CO)N1C[C@H](C)[C@@H](CN(C)S(=O)(=O)c2ccccc2)Oc2c(NS(=O)(=O)c3ccc(F)cc3)cccc2C1=O` it is “inactive”; for `C[C@H](CO)N1C[C@H](C)[C@H](CN(C)C(=O)Nc2ccc(-c3ccccc3)cc2)OCc2ccccc2-c2ccccc2C1=O` it is “inactive”.
Turning to `C[C@@H]1CN([C@H](C)CO)C(=O)c2cc(NS(=O)(=O)c3ccccc3)ccc2O[C@@H](C)CCCCO[C@@H]1CN(C)Cc1ccc(C(F)(F)F)cc1`, the cytotoxicity call is “inactive”.
The entry for `C[C@H](CO)N1C[C@H](C)[C@H](CN(C)S(=O)(=O)c2ccccc2)Oc2ccc(NC(=O)c3ccncc3)cc2CC1=O` is “inactive”; for `COc1ccc2c3c([nH]c2c1)[C@H](CO)N(C[C@]13CN(CC2CCCCC2)C1)C(=O)Nc1cccc(c1)F` it is “active”; for `Clc1ccc(-c2cnc3ccc(-c4ccccc4)cn23)cc1` it is “inactive”.
Consider `Cc1cc(=O)oc2cc(O)ccc12`, for which the cytotoxicity call was “inactive”.
The entry for `C[C@H]1CN([C@@H](C)CO)C(=O)c2cc(C#CCN(C)C)cnc2O[C@@H]1CN(C)C(=O)Nc1cc(F)ccc1F` is “inactive”; for `Cc1noc(C)c1NC(=O)N(C)C[C@@H]1OCCCC[C@@H](C)Oc2ccc(NC(=O)c3ccccc3)cc2C(=O)N([C@H](C)CO)C[C@H]1C` it is “inactive”; for `C[C@H](C(=O)N(C)C[C@@H]1OCc2ccccc2-c2c(n(C)c3ccccc23)C(=O)N([C@H](C)CO)C[C@H]1C)c1ccccc1` it is “inactive”.
With `COc1ccc2c3c([nH]c2c1)[C@H](CO)N(C[C@]13CCN(CC1)S(=O)(=O)C)C(=O)Nc1ccc(cc1)F`, the cytotoxicity call is “inactive”.
The entry for `O=C(C[C@H]1C[C@H]2c3cc(NC(=O)c4ccc5c(c4)OCO5)ccc3O[C@H]2[C@H](CO)O1)NCc1cccnc1` is “inactive”; for `CCCCCCCCCCCCC[N+](C)(C)Cc1ccccc1` it is “active”.
The entry for `C[C@H](CO)N1C[C@H](C)[C@@H](CN(C)C(=O)Cc2ccccc2)Oc2cc(-c3cncnc3)ccc2S1(=O)=O` is “inactive”; for `COc1ccc(CNC(=O)C[C@@H]2C[C@H]3c4cc(NC(=O)NC5CCCC5)ccc4O[C@H]3[C@H](CO)O2)cc1` it is “inactive”; for `CC(C)(O/N=C(\C(=O)N[C@@H]1C(=O)N2C(C(=O)O)=C(C[N+]3(CCNC(=O)c4ccc(O)c(O)c4Cl)CCCC3)CS[C@H]12)c1csc(N)n1)C(=O)O` it is “inactive”.
`Cc1ccc(Nc2ncc3c(n2)N(C)C(=O)N(c2cc(NC(=O)c4cccc(C(F)(F)F)c4)ccc2C)C3)cn1`: the cytotoxicity call is “active”.
The result for `C[C@H](CO)N1C[C@H](C)[C@@H](CN(C)Cc2ccc(Oc3ccccc3)cc2)Oc2c(NC(=O)Nc3ccc4c(c3)OCO4)cccc2C1=O` reads “inactive”.
Take `Cc1ccc(OC(=O)N(C)C[C@H]2OCc3ccccc3-c3ccccc3C(=O)N([C@H](C)CO)C[C@H]2C)cc1`: the cytotoxicity call was “inactive”.
Take `C=CCC[C@H](Cc1ccc(F)cc1)C(=O)OC[C@@H](Cc1c[nH]c2ccccc12)NC(=O)[C@H](CC=C)CC(=O)N(CCO)Cc1ccccc1`: the cytotoxicity call was “active”.
The result for `COc1ccc(NC(=O)N(C)C[C@H]2OCCCC[C@@H](C)Oc3ccc(NS(=O)(=O)c4cccs4)cc3C(=O)N([C@H](C)CO)C[C@@H]2C)cc1` reads “inactive”; that for `CCOC(=O)CCCCCC(=O)Nc1ccc2c(c1)C(=O)N([C@H](C)CO)C[C@@H](C)[C@@H](CN(C)S(=O)(=O)c1ccc(C)cc1)OCCCC[C@H](C)O2`, “inactive”.
The result for `CC(C)CN(C(=O)COC(=O)c1c2c(nc3ccccc13)CCC2)c1c(N)n(Cc2ccccc2)c(=O)[nH]c1=O` reads “inactive”; that for `CN(C)C1CCN(C(=O)c2cnc(-c3noc4cc(-c5ccccc5C(F)(F)F)ccc34)s2)CC1`, “active”; that for `CC(C)(C)OC(=O)CC[C@]1(C(=O)NCc2ccccc2)N=C(c2ccc(OCCCO)cc2)O[C@H]1c1ccccc1`, “active”.
The entry for `C[C@H]1CN([C@@H](C)CO)C(=O)c2cccc(NS(=O)(=O)c3cn(C)cn3)c2O[C@@H]1CN(C)CC1CC1` is “inactive”; for `O=C(C[C@@H]1C[C@H]2c3cc(NC(=O)c4ccc5c(c4)OCO5)ccc3O[C@H]2[C@H](CO)O1)NCCN1CCCCC1` it is “inactive”; for `C[C@@H]1CCCCO[C@@H](CN(C)CC2CC2)[C@@H](C)CN([C@H](C)CO)C(=O)c2cc(NS(=O)(=O)c3cn(C)cn3)ccc2O1` it is “inactive”.
For the compound `C[C@H](CO)N1C[C@H](C)[C@H](CN(C)C(=O)Cc2ccccc2)OCCCC[C@H](C)Oc2ccc(NC(=O)Nc3ccc(F)cc3)cc2C1=O`, the cytotoxicity call is “inactive”.
The result for `Cc1ccc(S(=O)(=O)N(C)C[C@@H]2Oc3ccc(NC(=O)C4CC4)cc3CC(=O)N([C@@H](C)CO)C[C@@H]2C)cc1` reads “active”.
The result for `C[C@H](CO)N1C[C@H](C)[C@H](CN(C)S(=O)(=O)c2ccccc2)Oc2ccc(NS(=O)(=O)c3ccc(F)cc3)cc2C1=O` reads “inactive”.

These data come from the antibiotic and cytotoxicity screens of Wong et al. (2023).
